# Structures can show the parent of a compound that is named as a salt. Screen size: about 1,700 compounds; about 15 (0.9%) showed activity. Only a selection was taken, and actives are over-represented in it overall. Unmarked numbers belong to inactive results.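 How the source made its calls: active = infection cut by 80% or more with cell growth above 90% in both runs; inactive = the rest.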
# Tested on: HSV-1 strain 17 YFP-ICP4 in A549
# Assay: HSV-1 infection relative to DMSO (ICP4-YFP per H2B-RFP signal); higher = more viral infection (less antiviral activity), active = hit call of the paper
# Conditions: 10 µM; 48 h; MOI: 0.1
# Protocol: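 Selleck FDA-approved library (L1300) screened in duplicate at 10 µM on A549 H2B-mRuby cells in 384-well plates, infected with HSV-1 strain 17 YFP-ICP4 at MOI 0.1 one hour before drug addition. Imaged after 2 days at 37°C. Cell growth (H2B-RFP) and infection (ICP4-YFP) are expressed as % of DMSO-treated wells. Hits: growth >90% and infection <20% of DMSO.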
row,SMILES,HSV-1 infection
1,O=C(O)CCCC[C@@H]1CCSS1 (racemic) [Thioctic acid],66.1%
2,N=C(N)NCCC[C@@H](NC(=O)[C@@H]1CCCN1C(=O)[C@@H]1CSSCCC(=O)N[C@@H](Cc2ccc(O)cc2)C(=O)N[C@@H](Cc2ccccc2)C(=O)N[C@@H](CCC(N)=O)C(=O)N[C@@H](CC(N)=O)C(=O)N1)C(=O)NCC(N)=O [Desmopressin Acetate],103%
3,NC(=O)CCC(N)C(=O)O (racemic) [DL-Glutamine],114%
4,COc1ccc(Cl)c(Nc2nc3ccccc3nc2NS(=O)(=O)c2cccc(NC(=O)C(C)(C)N)c2)c1 [Pilaralisib (XL147)],93.5%
5,COc1ccc(-c2nc3cc(C4=NNC(=O)CC4C)ccc3[nH]2)cc1 (configuration not stated) [Pimobendan],68.5%
6,CC(=O)[C@@]1(O)CC[C@H]2[C@@H]3CCC4=CC(=O)CCC4=C3[C@@H](c3ccc(N(C)C)cc3)C[C@@]21C [Ulipristal],91.8%
7,CCCN(CCC)C(=O)C1=Cc2ccc(-c3ccc(C(=O)N4CCCC4)cc3)cc2N=C(N)C1 [Motolimod (VTX-2337)],82.9%
8,CN[C@H]1C(=O)N[C@@H]2Cc3ccc(cc3)Oc3cc4cc(c3O[C@@H]3O[C@H](C(=O)O)[C@@H](O)[C@H](O)[C@H]3NC(=O)CCCCCCCCC(C)C)Oc3ccc(cc3Cl)[C@@H](O)[C@@H]3NC(=O)[C@H](NC(=O)[C@@H]4NC(=O)[C@@H](NC2=O)c2cc(cc(O)c2Cl)Oc2cc1ccc2O)c1ccc(O)c(c1)-c1c(O[C@H]2O[C@H](CO)[C@@H](O)[C@H](O)[C@@H]2O)cc(O)cc1[C@@H](C(=O)NCCCN(C)C)NC3=O [Dalbavancin],95.9%
9,CCCCN1CCCC[C@H]1C(=O)Nc1c(C)cccc1C [Levobupivacaine HCl],70.8%
10,COc1ccc([C@H]2CNC(=O)C2)cc1OC1CCCC1 [S- (+)-Rolipram],97.4%
11,CC(C)C[C@H](N)C(=O)O [L-Leucine],100%
12,COC(=O)c1ccccc1O [Methyl salicylate],81.4%
13,CCCCC(=O)N(Cc1ccc(-c2ccccc2-c2nn[nH]n2)cc1)C(C(=O)O)C(C)C.CCOC(=O)C(C)CC(Cc1ccc(-c2ccccc2)cc1)NC(=O)CCC(=O)O (configuration not stated) [Sacubitril/valsartan (LCZ696)],116%
14,FC(F)(F)c1ccc(CNc2ccc(Cc3c[nH]c4ncc(Cl)cc34)cn2)cn1 [Pexidartinib (PLX3397)],102%
15,Cc1ccccc1N1CCN(CCc2nnc3n2CCCC3)CC1 [Dapiprazole Hydrochloride],135%
16,CC(C)C[C@H](NC(=O)CNC(=O)c1cc(Cl)ccc1Cl)B1OC(=O)C(CC(=O)O)(CC(=O)O)O1 [Ixazomib Citrate (MLN9708)],80.4%
17,CCNC(=O)[C@@H]1CCCN1C(=O)[C@H](CCCNC(=N)N)NC(=O)[C@H](CC(C)C)NC(=O)[C@@H](CC(C)C)NC(=O)[C@H](Cc1ccc(O)cc1)NC(=O)[C@H](CO)NC(=O)[C@H](Cc1c[nH]c2ccccc12)NC(=O)[C@H](Cc1c[nH]cn1)NC(=O)[C@@H]1CCC(=O)N1 [Leuprolide Acetate],113%
18,CCNC(=O)[C@@H]1CCCN1C(=O)[C@H](CCCNC(=N)N)NC(=O)[C@H](CC(C)C)NC(=O)[C@@H](CC(C)C)NC(=O)[C@H](Cc1ccc(O)cc1)NC(=O)[C@H](CO)NC(=O)[C@H](Cc1c[nH]c2ccccc12)NC(=O)[C@H](Cc1c[nH]cn1)NC(=O)[C@@H]1CCC(=O)N1 [Leuprorelin Acetate],105%
19,O=C(O)c1ccc(-n2nc(-c3ccccc3O)nc2-c2ccccc2O)cc1 [Deferasirox],79.8%
20,CC(C)(C)NC(=O)N[C@H](C(=O)N1C[C@H]2[C@@H]([C@H]1C(=O)NC(CC1CCC1)C(=O)C(N)=O)C2(C)C)C(C)(C)C (some centres not stated) [Boceprevir],110%
21,COc1c(C)c2c(c(O)c1C/C=C(\C)CCC(=O)O)C(=O)OC2 [Mycophenolic acid],14.4% (active)
22,C[C@H](Oc1ccc(S(C)(=O)=O)cc1C(=O)N1CCN(c2ncc(C(F)(F)F)cc2F)CC1)C(F)(F)F [Bitopertin],92.8%
23,CCCCCCCCOc1ccccc1C(=O)Nc1ccc(C(=O)OCC[N+](C)(CC)CC)cc1 [Otilonium Bromide],60.5%
24,OC[C@@H](O)CN1CCN(c2ccccc2)CC1 [Levodropropizine],64.9%

row,SMILES,HSV-1 infection
1,CC(C)Nc1cc(-c2c[nH]c(C(=O)N[C@H](CO)c3cccc(Cl)c3)c2)c(Cl)cn1,69.3%
2,O=C(Cn1ccnc1[N+](=O)[O-])NCc1ccccc1 [Benznidazole],115%
3,CC(C)C[C@H](NC(=O)CNC(=O)c1cc(Cl)ccc1Cl)B(O)O [Ixazomib (MLN2238)],77.3%
4,N[C@@H]1CN(c2c(F)cc3c(=O)c(C(=O)O)cn([C@@H]4C[C@@H]4F)c3c2Cl)CC12CC2 [Sitafloxacin Hydrate],111%
5,O=C([O-])[O-].[Na+].[Na+] [Sodium carbonate],88%
6,NC(=O)c1nc(F)cnc1O [Favipiravir (T-705)],102%
7,O=C1/C(=C2\Nc3ccccc3C2=O)Nc2ccccc21 [Indigo],105%
8,C=CCN1CCCC1CNC(=O)c1cc2nn[nH]c2cc1OC (configuration not stated) [Alizapride HCl],55.1%
9,CNC(=O)[C@H](Cc1ccccc1)NC(=O)[C@H](CC(C)C)[C@H](CSc1cccs1)C(=O)NO [Batimastat (BB-94)],45.6%
10,CCOC(=O)[C@@H](N)Cc1ccc(-c2cc(O[C@H](c3ccc(Cl)cc3-n3ccc(C)n3)C(F)(F)F)nc(N)n2)cc1 [Telotristat Etiprate (LX 1606 Hippurate)],80.1%
11,CO/N=C(\C(=O)N[C@@H]1C(=O)N2C(C(=O)[O-])=C(C[N+]3(C)CCCC3)CS[C@H]12)c1csc(N)n1 [Cefepime Dihydrochloride Monohydrate],98%
12,CCCc1nc(C(C)(C)O)c(C(=O)O)n1Cc1ccc(-c2ccccc2-c2nnn[nH]2)cc1 [Olmesartan],114%
13,"C[C@H](Nc1ncnc2nc[nH]c12)c1cc2cccc(Cl)c2c(=O)n1-c1ccccc1 [Duvelisib (IPI-145, INK1197)]",69.2%
14,CSCC[C@H](NC(=O)[C@H](CC(C)C)NC(=O)[C@H](Cc1c[nH]c2ccccc12)NC(=O)[C@H](CCC(N)=O)NC(=O)[C@@H](NC(=O)[C@H](Cc1ccccc1)NC(=O)[C@H](CC(=O)O)NC(=O)[C@H](CCC(N)=O)NC(=O)[C@H](C)NC(=O)[C@H](CCCNC(=N)N)NC(=O)[C@H](CCCNC(=N)N)NC(=O)[C@H](CO)NC(=O)[C@H](CC(=O)O)NC(=O)[C@H](CC(C)C)NC(=O)[C@H](Cc1ccc(O)cc1)NC(=O)[C@H](CCCCN)NC(=O)[C@H](CO)NC(=O)[C@H](Cc1ccc(O)cc1)NC(=O)[C@H](CC(=O)O)NC(=O)[C@H](CO)NC(=O)[C@@H](NC(=O)[C@H](Cc1ccccc1)NC(=O)[C@@H](NC(=O)CNC(=O)[C@H](CCC(N)=O)NC(=O)[C@H](CO)NC(=O)[C@@H](N)Cc1cnc[nH]1)[C@@H](C)O)[C@@H](C)O)C(C)C)C(=O)N[C@@H](CC(N)=O)C(=O)N[C@H](C(=O)O)[C@@H](C)O [Glucagon HCl],99.3%
15,COc1cc(CNC(=O)CCCCC=CC(C)C)ccc1O [Capsaicin(Vanilloid)],86.2%
16,"CC1(C)CCC(CN2CCN(c3ccc(C(=O)NS(=O)(=O)c4ccc(NCC5CCOCC5)c([N+](=O)[O-])c4)c(Oc4cnc5[nH]ccc5c4)c3)CC2)=C(c2ccc(Cl)cc2)C1 [Venetoclax (ABT-199, GDC-0199)]",96%
17,CC(O)c1ccc(S(=O)(=O)NC(=O)NC2CCCCC2)cc1 (configuration not stated) [Hydroxyhexamide],94.9%
18,COc1ccc2c(O[C@@H]3C[C@H]4C(=O)N[C@]5(C(=O)NS(=O)(=O)C6CC6)C[C@H]5/C=C\CCCCN(C)C(=O)[C@@H]4C3)cc(-c3nc(C(C)C)cs3)nc2c1C [Simeprevir],84.7%
19,COc1cc(C(=O)O)ccc1NC(=O)[C@@H]1N[C@@H](CC(C)(C)C)[C@](C#N)(c2ccc(Cl)cc2F)[C@H]1c1cccc(Cl)c1F [Idasanutlin (RG-7388)],101%
20,O=c1[nH]c2ccccc2n1CCN1CCN(c2cccc(C(F)(F)F)c2)CC1 [Flibanserin],89.9%
21,CC(C)(Oc1ccc(Cl)cc1)C(=O)OCCOC(=O)c1cccnc1 [Etofibrate],109%
22,NCCCC[C@H](NC(=O)[C@@H]1CCCN1C(=O)[C@@H]1CSSC[C@H](NC(=O)CNC(=O)CNC(=O)CN)C(=O)N[C@@H](Cc2ccc(O)cc2)C(=O)N[C@@H](Cc2ccccc2)C(=O)N[C@@H](CCC(N)=O)C(=O)N[C@@H](CC(N)=O)C(=O)N1)C(=O)NCC(N)=O [Terlipressin Acetate],110%
23,CCOc1ccc(Cc2cc([C@@H]3O[C@H](SC)[C@@H](O)[C@H](O)[C@H]3O)ccc2Cl)cc1 [Sotagliflozin (LX4211)],111%

# — the supplement of paper PMC11537057
